In PubChem BioAssay AID1159580 (chemical genetic matrix, 2015):
Screen size: about 5,500 compounds; about 2,000 (36%) were called active. Not shown: some 18% with an inconclusive outcome. No stated cut-off is given here; in the data, active means normalized growth mostly below about 0.91 (no sharp cut-off); inconclusive means no clear call, values can overlap the other calls; inactive means mostly above about 0.92. Some of the results follow.

Experiment: chemical genetic growth profiling, strain panel (AID 1159580);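 further: tested at 20 µM; growth read once vehicle control cultures reached saturation at 30 °C; 1 = growth at the plate median or of vehicle wells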
Settings: growth OD

Measured: normalized growth

NS(=O)(=O)c1cc2c(cc1Cl)NC(CSCc1ccccc1)=NS2(=O)=O
inactive: S. cerevisiae deletion strains, locus YJR075W, strain HOC1, stronger effect = lower value 0.971 | S. cerevisiae deletion strains, locus YKL009W, strain mrt4, stronger effect = lower value 0.99 | S. cerevisiae deletion strains, locus YKL068W, stronger effect = lower value 0.988 | S. cerevisiae deletion strains, locus YKL085W, strain MDH1 (second series), stronger effect = lower value 0.998 | S. cerevisiae deletion strains, locus YKL085W, strain MDH1, stronger effect = lower value 0.998 | S. cerevisiae deletion strains, locus YKL160W, strain elf1, stronger effect = lower value 1.01 | S. cerevisiae deletion strains, locus YKL190W, strain CNB1, stronger effect = lower value 0.987 | S. cerevisiae deletion strains, locus YKR001C, strain vps1, stronger effect = lower value 0.982 | S. cerevisiae deletion strains, locus YKR026C, strain gcn3, stronger effect = lower value 1.02 | S. cerevisiae deletion strains, locus YKR091W, strain srl3, stronger effect = lower value 1.02 | S. cerevisiae deletion strains, locus YLL001W, strain dnm1, stronger effect = lower value 1.03 | S. cerevisiae deletion strains, locus YLL026W, stronger effect = lower value 1.02 | S. cerevisiae deletion strains, locus YLL041C, strain sdh2, stronger effect = lower value 1.02 | S. cerevisiae deletion strains, locus YLR027C, strain aat2, stronger effect = lower value 1.02 | S. cerevisiae deletion strains, locus YLR039C, strain RIC1, stronger effect = lower value 1.05 | S. cerevisiae deletion strains, locus YLR058C, strain SHM2, stronger effect = lower value 0.982 | S. cerevisiae deletion strains, locus YLR102C, strain apc9, stronger effect = lower value 0.986 | S. cerevisiae deletion strains, locus YLR113W, strain HOG1, stronger effect = lower value 0.97 | S. cerevisiae deletion strains, locus YLR221C, strain rsa3, stronger effect = lower value 1.02 | S. cerevisiae deletion strains, locus YLR258W, strain gsy2, stronger effect = lower value 0.994 | S. cerevisiae deletion strains, locus YLR262C, strain YPT6 (second series), stronger effect = lower value 1.05 | S. cerevisiae deletion strains, locus YLR262C, strain YPT6, stronger effect = lower value 1.04 | S. cerevisiae deletion strains, locus YLR268W, strain sec22, stronger effect = lower value 0.992 | S. cerevisiae deletion strains, locus YLR320W, strain mms22, stronger effect = lower value 0.976 | S. cerevisiae deletion strains, locus YLR330W, strain CHS5, stronger effect = lower value 0.987 | S. cerevisiae deletion strains, locus YLR342W, strain FKS1 (second series), stronger effect = lower value 1.01 | S. cerevisiae deletion strains, locus YLR342W, strain FKS1, stronger effect = lower value 1.02 | S. cerevisiae deletion strains, locus YLR357W, strain rsc2, stronger effect = lower value 1.02 | S. cerevisiae deletion strains, locus YLR370C, strain arc18, stronger effect = lower value 1.01 | S. cerevisiae deletion strains, locus YLR371W, strain rom2, stronger effect = lower value 0.974 | S. cerevisiae deletion strains, locus YLR384C, strain iki3, stronger effect = lower value 1.02 | S. cerevisiae deletion strains, locus YLR418C, strain cdc73, stronger effect = lower value 0.994 | S. cerevisiae deletion strains, locus YML016C, strain PPZ1, stronger effect = lower value 0.987 | S. cerevisiae deletion strains, locus YML032C, strain rad52, stronger effect = lower value 0.995 | S. cerevisiae deletion strains, locus YML120C, strain ndi1, stronger effect = lower value 1.04 | S. cerevisiae deletion strains, locus YML124C, strain tub3, stronger effect = lower value 0.995 | S. cerevisiae deletion strains, locus YMR058W, strain fet3, stronger effect = lower value 1.02 | S. cerevisiae deletion strains, locus YMR078C, strain ctf18, stronger effect = lower value 0.983 | S. cerevisiae deletion strains, locus YMR125W, strain sto1, stronger effect = lower value 1.01 | S. cerevisiae deletion strains, locus YMR129W, stronger effect = lower value 1.03 | S. cerevisiae deletion strains, locus YMR205C, strain PFK2, stronger effect = lower value 1.02 | S. cerevisiae deletion strains, locus YMR223W, strain ubp8, stronger effect = lower value 0.985 | S. cerevisiae deletion strains, locus YMR231W, strain pep5, stronger effect = lower value 1.01 | S. cerevisiae deletion strains, locus YMR263W, strain SAP30, stronger effect = lower value 0.977 | S. cerevisiae deletion strains, locus YMR307W, strain GAS1, stronger effect = lower value 0.971 | S. cerevisiae deletion strains, locus YNL067W, strain RPL9B, stronger effect = lower value 0.959 | S. cerevisiae deletion strains, locus YNL071W, strain lat1, stronger effect = lower value 0.978 | S. cerevisiae deletion strains, locus YNL153C, strain GIM3, stronger effect = lower value 0.966 | S. cerevisiae deletion strains, locus YNL183C, strain NPR1, stronger effect = lower value 0.909 | S. cerevisiae deletion strains, locus YNL209W, strain ssb2, stronger effect = lower value 1 | S. cerevisiae deletion strains, locus YNL233W, strain BNI4, stronger effect = lower value 0.958 | S. cerevisiae deletion strains, locus YNL248C, strain rpa49, stronger effect = lower value 1 | S. cerevisiae deletion strains, locus YNL250W, strain rad50, stronger effect = lower value 0.978 | S. cerevisiae deletion strains, locus YNL271C, strain bni1, stronger effect = lower value 0.998 | S. cerevisiae deletion strains, locus YNL298W, strain CLA4, stronger effect = lower value 0.982 | S. cerevisiae deletion strains, locus YNL307C, strain MCK1, stronger effect = lower value 0.983 | S. cerevisiae deletion strains, locus YNL322C, strain KRE1 (second series), stronger effect = lower value 1.02 | S. cerevisiae deletion strains, locus YNL322C, strain KRE1, stronger effect = lower value 0.994 | S. cerevisiae deletion strains, locus YNR049C, strain mso1, stronger effect = lower value 1.02 | S. cerevisiae deletion strains, locus YNR052C, strain pop2, stronger effect = lower value 0.981 | S. cerevisiae deletion strains, locus YOL012C, strain htz1 0.861 | S. cerevisiae deletion strains, locus YOL147C, strain pex11, stronger effect = lower value 0.985 | S. cerevisiae deletion strains, locus YOR001W, strain rrp6, stronger effect = lower value 1.04 | S. cerevisiae deletion strains, locus YOR061W, strain CKA2, stronger effect = lower value 1 | S. cerevisiae deletion strains, locus YOR069W, strain VPS5, stronger effect = lower value 0.987 | S. cerevisiae deletion strains, locus YOR070C, strain gyp1, stronger effect = lower value 1 | S. cerevisiae deletion strains, locus YOR080W, strain dia2, stronger effect = lower value 1.03 | S. cerevisiae deletion strains, locus YOR083W, strain WHI5, stronger effect = lower value 1.05 | S. cerevisiae deletion strains, locus YOR106W, strain vam3, stronger effect = lower value 1.03 | S. cerevisiae deletion strains, locus YOR136W, strain idh2, stronger effect = lower value 0.979 | S. cerevisiae deletion strains, locus YOR144C, strain elg1, stronger effect = lower value 0.987 | S. cerevisiae deletion strains, locus YOR184W, strain ser1, stronger effect = lower value 0.985 | S. cerevisiae deletion strains, locus YOR231W, strain MKK1, stronger effect = lower value 0.959 | S. cerevisiae deletion strains, locus YOR265W, strain rbl2, stronger effect = lower value 1.01 | S. cerevisiae deletion strains, locus YOR270C, strain vph1, stronger effect = lower value 1.05 | S. cerevisiae deletion strains, locus YOR290C, strain snf2, stronger effect = lower value 1.01 | S. cerevisiae deletion strains, locus YOR316C, strain cot1, stronger effect = lower value 0.973 | S. cerevisiae deletion strains, locus YPL051W, strain arl3, stronger effect = lower value 1.02 | S. cerevisiae deletion strains, locus YPL078C, strain atp4, stronger effect = lower value 1.06 | S. cerevisiae deletion strains, locus YPL106C, strain sse1, stronger effect = lower value 0.973 | S. cerevisiae deletion strains, locus YPL240C, strain hsp82, stronger effect = lower value 1.01 | S. cerevisiae deletion strains, locus YPL256C, strain CLN2, stronger effect = lower value 0.935 | S. cerevisiae deletion strains, locus YPR119W, strain clb2, stronger effect = lower value 0.98 | S. cerevisiae deletion strains, locus YPR141C, strain kar3, stronger effect = lower value 0.973 | S. cerevisiae deletion strains, locus YPR163C, strain tif3, stronger effect = lower value 0.982 | S. cerevisiae deletion strains, locus YPR167C, strain met16, stronger effect = lower value 0.989 | S. cerevisiae deletion strains, strain wtn01, stronger effect = lower value 0.967 | S. cerevisiae strains, strain wild type, stronger effect = lower value 0.992
